Many of the other results were omitted from the sample, so hits are more common in it than they were.
Giardia kill: kills Giardia lamblia. Giardia lamblia trophozoite viability. activity change, % at 7.66 µM, hits read low. 340,000 compounds, 0.15% hits; in the data active = activity change below about -80%; inconclusive = between about -30% and that limit;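 note: parasites exposed to compound for two days anaerobically before the ATP read; % is set by controls: 0 for no effect and ±100 for the full control effect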
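Giardia trophozoites, 100 cells per well, were exposed to compounds for 48 hrs at 37 deg C under anaerobic conditions; viability was then read as ATP content by bioluminescence after 15-30 min at room temperature.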
VP16 counter: counter-screen for ROR gamma inhibitors: Gal4-VP16 reporter; Drosophila S2 Gal4-VP16 UAS-luciferase, luminescence, 20 h; Potency, µM (titrated, usually from 53.6 µM), for inactives: at the top dose activity, negative = inhibition, hits mostly inhibitors; 310,000 compounds, 3.5% hits; AID 2546;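 note: Gal4-VP16 expression switched on by copper sulfate through the metallothionein promoter; potency is the fitted concentration of half-maximal effect; % is set by controls: 0 for no effect and ±100 for the full control effect; nearly all actives have a fitted effect of over 50% in size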
ERG-DNA inh: blocks human ERG Ets domain binding to DNA | fluorescence polarization, His-ERG Ets domain / labelled DNA | Potency, µM (top dose mostly 76.9 µM), inactives show at the highest dose FP activity, negative = inhibition, most hits filed as inhibitors | 370,000 compounds, 0.028% hits; active = well fitted inhibition curve with a large enough effect in the polarisation, with a control signal flat; inconclusive = small, poorly fitted or top-dose-only effect, or effect the other way, or a change in a side signal; inactive = no such curve, though single readings can be large or run the other way; the % refers to the polarisation;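 note: polarization taken with two DNA probes labelled with fluorescein and Texas red; potency is the fitted concentration of half-maximal effect; % of control where 0% means no effect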
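His-tagged ERG Ets domain (1 uM in the protein solution; 300mM KCl, 50mM Tris-HCl, 1mM EDTA, 1mM DTT, pH 7.5) received compound, then a probe mix of 5 nM fluorescein-DNA and 100nM Texas-615-DNA. Fluorescence polarization was read for both dyes.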
RORg inh: blocks mouse ROR gamma transcriptional activity; P51450; Drosophila S2 Gal4-RORgamma UAS-luciferase reporter, 20 h; Potency, µM (titrated, usually from 53.6 µM), without a hit: at the top dose activity change, negative = inhibition, usual class: inhibitors; 310,000 compounds, 5.4% hits; note: potency is the fitted concentration of half-maximal effect; % is set by controls: 0 for no effect and ±100 for the full control effect; nearly all actives have a fitted effect of over 60% in size
Target sequence (P51450 whole entry, looked up, the tested form may be a part): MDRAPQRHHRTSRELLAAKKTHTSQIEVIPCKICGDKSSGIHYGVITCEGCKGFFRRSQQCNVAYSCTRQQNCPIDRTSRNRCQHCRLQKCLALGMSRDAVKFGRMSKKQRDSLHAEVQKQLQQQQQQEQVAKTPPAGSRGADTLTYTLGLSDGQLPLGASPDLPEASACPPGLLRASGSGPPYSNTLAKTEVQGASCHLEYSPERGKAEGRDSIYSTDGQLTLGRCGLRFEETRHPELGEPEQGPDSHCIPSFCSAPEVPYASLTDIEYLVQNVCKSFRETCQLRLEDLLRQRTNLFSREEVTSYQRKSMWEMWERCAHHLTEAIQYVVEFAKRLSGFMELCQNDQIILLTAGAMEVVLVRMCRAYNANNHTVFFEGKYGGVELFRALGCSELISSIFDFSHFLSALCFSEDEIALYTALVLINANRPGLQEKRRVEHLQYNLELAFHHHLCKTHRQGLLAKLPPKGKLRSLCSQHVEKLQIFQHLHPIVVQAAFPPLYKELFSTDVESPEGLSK
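Drosophila Schneider cells stably carrying a metallothionein-driven Gal4 DBD–ROR gamma fusion and a UAS-Photinus luciferase reporter were exposed to compound for 1 hr, then induced with copper sulfate (700 uM final) for 20 hr at ambient temperature before luminescence reading.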
Integrin act MD: activators of alpha7 integrin expression for muscular dystrophy; alpha7betagal myoblasts, beta-gal FDG fluorescence, 48 h; Potency, µM (highest dose often 38.3 µM), for inactives: at the top dose activation, actives largely listed as activators; 350,000 compounds, 0.064% hits; AID 624291;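 note: potency is the fitted concentration of half-maximal effect; 100% = response of the positive control SU9516; nearly all actives have a fitted effect of over 60% in size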
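alpha7betagal+/- myoblasts (passage 13, 250/well) treated 48 h at 37C with compounds at 1:260 dilution of DMSO stock. Lysed, then beta-galactosidase activity read as FDG fluorescence (ex 480/em 540) after 30 min, with pre-read for autofluorescence.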
The depositor's hits bear a star; ? = inconclusive; · = no result shown; [ ] = another dose, or the depositor's remark. Unless noted, calls come from the whole dose curve; as a rule, active = well fitted curve in the direction sought with a large enough effect; inconclusive = small, poorly fitted or top-dose-only effect, or another doubt; inactive = no such curve, though single readings can be large; an effect the other way counts as inactive or inconclusive.

SMILES | Giardia kill | VP16 counter | ERG-DNA inh | RORg inh | Integrin act MD
COc1ccc(CCN(Cc2nc3ccccc3c(=O)[nH]2)C(=O)C2CC2)cc1 | 20 | 13µM* | 3% | 3.2µM* | 2%
Cc1cccc(-c2ocnc2C(=O)Nc2ccccc2C(=O)N2CCCC2)c1 | 7 | -10% | 5% | 10% | -18%
O=C(CSc1nnc(-c2ccco2)o1)c1ccccc1Cl | -4 | ? | 16% | 4µM* | 9%
COc1ccc(/C=N/NC(=O)c2ccncc2)c(OC)c1 | 2 | 21% | 0% | -21% | 6%
C#CC[N+](C)(C)CCCCCCCCCCCC | 8 | 11µM* | 0% | ? | -62%
CC(C)=CCc1c(O)cc(O)c2c(=O)c3c(CC=C(C)C)c(O)ccc3oc12 | -2 | · | 0% | · | -29%
COC(=O)c1ccccc1NC(=S)NC(NC(=O)COc1ccccc1)C(Cl)(Cl)Cl (centres undefined) | 26 | ? | 1% | 5.6µM* | 7%
COc1cc([N+](=O)[O-])cc(/C=N/NC(=O)c2cccnc2)c1O | 5 | -16% | -11% | -21% | ?
S=C(NCCc1ccccc1)NCc1cccs1 | 1 | -84% | 4% | 11µM* | -31%
COc1ccc(C2C(C(=O)c3ccccc3)=C(C)Nc3nc4ccccc4n32)c(OC)c1 (centres undefined) | -14 | -2% | 0% | 6.3µM* | 3%
CCCc1nnc(SCC(=O)Nc2nc(C)cs2)n1CCOC | -15 | 0% | 2% | 0% | 31%
O=C(CSc1nc(-c2ccccc2)nc2ccccc12)Nc1nccs1 | -4 | ? | · | 11µM* | 15%
Cc1nc(N2CCOCC2)c2nc(-c3ccccc3)n(CC(C)(C)CN(C)C)c2n1 | · | 6% | · | -37% | ·
C/C(=N\NC(=S)NC(C)C)c1ccc2c(c1)OCCO2 | -2 | 4.5µM* | 12% | 2µM* | 5%
CC(C)C(=O)N1CCN(c2ccc(NC(=S)NC(=O)c3cc4ccccc4o3)cc2)CC1 | 7 | ? | 8% | 5µM* | -15%
Cc1c(NC(=S)N/N=C/C=C/c2ccc([N+](=O)[O-])cc2)c(=O)n(-c2ccccc2)n1C | 9 | 11µM* | 9% | 3.2µM* | -4%
O=C1Cc2c([nH]c3ccc(Br)cc23)-c2ccccc2N1 | 44 | 25µM* | 25% | -5% | 14%
O=C(CSc1ccc(-c2ccccn2)nn1)c1ccc([N+](=O)[O-])cc1 | -1 | ? | -12% | 4.5µM* | -18%
COc1ccc(C(=O)CNc2ccccc2Br)cc1 | -3 | ? | 4% | 1.8µM* | -38%
Cc1cccc(NC(=O)N2CC(=O)Nc3sc4c(c3C2c2ccccc2)CCCC4)c1C (centres undefined) | · | · | -1% | · | ·
O=C(Nc1ccccc1N1CCOCC1)c1ccccc1[N+](=O)[O-] | -4 | -16% | 8% | 21% | 3%
O=C(CSCc1ccccc1)NNC(=S)Nc1cccc(Cl)c1Cl | -9 | ? | -1% | 6.3µM* | -13%
Cc1c(C)c2cc3c(c(C)c2oc1=O)OCN(CCc1ccc(F)cc1)C3 | · | · | 1% | · | ·
O=C(NNc1nc2cc3c(cc2s1)OCCO3)c1ccccc1 | 14 | -16% | 3% | 4µM* | 0%
COc1ccccc1NC(=O)CSCc1cc(=O)c2cccc(Cl)c2[nH]1 | · | · | -1% | · | ·
SMILES | Giardia kill | VP16 counter | ERG-DNA inh | RORg inh | Integrin act MD
CCCCn1c(-c2ccoc2C)n[nH]c1=S | 3 | -2% | 6% | 3% | 3%
O=C(Nc1cccc(F)c1)N1CCCC2(CCN(C(=O)c3cnccn3)CC2)C1 | · | 4% | · | -1% | ·
CCCN(CCC)C(=O)c1oc2ccccc2c1NC(=O)Cc1cccc(OC)c1 | 9 | 9% | 11% | -3% | 28%
Cc1cccc(NC(=O)CCSc2nncn2C)c1 | 2 | -3% | -5% | 4% | -29%[7.66 µM]
C/C(CC(=O)Nc1ccc2c(c1)OCCO2)=N\NC(=O)COc1ccc(C)cc1Br | 20 | 12% | 7% | -14% | -16%
Cc1cc(C(=O)NNC(=O)c2ccc(C(F)(F)F)cc2)no1 | 8 | 2% | 8% | 6% | 16%
COCC(C)NC(=O)CSc1nc(-c2ccccc2)c(-c2ccccc2)o1 (centres undefined) | 2 | 13% | · | 27% | -19%
COC(=O)NC(/C=C/c1ccccc1)C(C(C)=O)C(=O)OC (centres undefined) | · | -18% | · | -3% | ·
Cc1ccc(C)c(-n2c(Cc3cccs3)n[nH]c2=S)c1 | -14 | 3.2µM* | -5% | 7.1µM* | 4%
CC1CC(NNC(=O)c2ccccc2)=Nc2ccccc2N1C (centres undefined) | 6 | 5µM* | 3% | 1.8µM* | -25%
COc1ccc2[nH]cc(CCNc3ncncc3-c3ccoc3)c2c1 | · | 11µM* | · | -6% | ·
CCc1ccc(OCC(=O)NC(NC(=S)Nc2ccccc2)C(Cl)(Cl)Cl)cc1 (centres undefined) | -10 | 13µM* | 19% | ? | -30%
CC(C)(Oc1ccc(Cl)cc1)C(=O)NCc1ccc(S(N)(=O)=O)cc1 | 6 | 6% | -4% | 14% | -16%
CCn1c(COc2ccc(C(C)C)cc2)nnc1SCC(=O)Nc1nccs1 | 3 | ? | -2% | 11µM* | 0%
N#C/C(=C(/O)c1cccs1)c1nnc2n1CCCCC2 | 7 | ? | 10% | 10µM* | 2%
CCN(CC)S(=O)(=O)c1ccc(C)c(NC(=S)N2CCN(Cc3ccc4c(c3)OCO4)CC2)c1 | -14 | 22µM* | -2% | 11µM* | -25%
CC(/C=C/C=C/c1ccccc1)=N/NC(=O)c1ccc2c(c1)OCCO2 | -6 | 8% | -3% | -19% | -1%
O=C(NC(=S)Nc1ccccn1)c1cc(-c2ccccc2)nc2ccccc12 | 0 | 0.71µM* | 7% | 0.4µM* | 17%
CC(C)Oc1ccc(CCC(=O)N/N=C/c2ccc3c(c2)OCO3)cc1 | -2 | -6% | -1% | -12% | -14%
Clc1cc2c(nn1)Nc1ccccc1S2 | 5 | 1% | -13% | -7% | -31%
S=C(Nc1ccc2[nH]ccc2c1)NC1CCCCC1 | 25 | -16% | 0% | 11µM* | -32%
Cc1occc1C(=O)N/N=C/c1ccc(-c2ccccc2)cc1 | 11 | ? | 14% | 13µM* | ?
Cc1c(C(=O)N2CCN(S(=O)(=O)c3cc(F)ccc3F)CC2)oc2ccccc12 | 1 | · | -3% | · | 5%
COC(=O)c1ccc(/C=C/c2ccc3cccc(OC(C)=O)c3n2)cc1 | 0 | 3.5µM* | -11% | 5.6µM* | -28%
COCCn1c(=S)[nH]c2cc(C(=O)N3CCN(c4ccccc4OC)CC3)ccc2c1=O | 3 | ? | 3% | 14µM* | 19%[7.66 µM]
O=C(c1ccc(Cl)cc1)C(CN1CCCC1)c1ccccc1 (centres undefined) | 18 | 5.6µM* | 8% | 11µM* | -37%
S=c1nc(NCc2cccc(Cl)c2)c2ccccc2[nH]1 | 18 | 8.9µM* | 4% | 4µM* | 0%
COc1ccc(-n2nc([N+](=O)[O-])c(=NCc3cccnc3)n2O)cc1 | -97* | 11% | 10% | 16%[10 µM] | 2%
COc1ccc(/C=C2/SC(=S)N(CCC(=O)O)C2=O)cc1 | 11 | ? | 5% | 5µM* | -21%
COCCNC(=O)C(=O)N/N=C/c1cccs1 | 1 | 4% | -7% | 8% | -1%

Bioassay records (PubChem BioAssay)
